Data taken from the supplement of paper PMC11732987, “Enantioselective OTUD7B fragment discovery through chemoproteomics screening and high-throughput optimisation” (Communications Chemistry, 2025).

Key:
Assay in all cases: log2 ratio of Biotin-Ahx-Ub-VS probe labelling (fragment/DMSO); higher = less target engagement (more negative = stronger competition), active = hit call of the paper (q ≤ 0.05, log2 ratio ≤ -1)
Conditions in all cases: compound concentration: 200 uM; treatment time: 3 h
USP42 = molecular target: T1, USP42 (UniProt Q9H9J4)
T1 sequence (whole entry): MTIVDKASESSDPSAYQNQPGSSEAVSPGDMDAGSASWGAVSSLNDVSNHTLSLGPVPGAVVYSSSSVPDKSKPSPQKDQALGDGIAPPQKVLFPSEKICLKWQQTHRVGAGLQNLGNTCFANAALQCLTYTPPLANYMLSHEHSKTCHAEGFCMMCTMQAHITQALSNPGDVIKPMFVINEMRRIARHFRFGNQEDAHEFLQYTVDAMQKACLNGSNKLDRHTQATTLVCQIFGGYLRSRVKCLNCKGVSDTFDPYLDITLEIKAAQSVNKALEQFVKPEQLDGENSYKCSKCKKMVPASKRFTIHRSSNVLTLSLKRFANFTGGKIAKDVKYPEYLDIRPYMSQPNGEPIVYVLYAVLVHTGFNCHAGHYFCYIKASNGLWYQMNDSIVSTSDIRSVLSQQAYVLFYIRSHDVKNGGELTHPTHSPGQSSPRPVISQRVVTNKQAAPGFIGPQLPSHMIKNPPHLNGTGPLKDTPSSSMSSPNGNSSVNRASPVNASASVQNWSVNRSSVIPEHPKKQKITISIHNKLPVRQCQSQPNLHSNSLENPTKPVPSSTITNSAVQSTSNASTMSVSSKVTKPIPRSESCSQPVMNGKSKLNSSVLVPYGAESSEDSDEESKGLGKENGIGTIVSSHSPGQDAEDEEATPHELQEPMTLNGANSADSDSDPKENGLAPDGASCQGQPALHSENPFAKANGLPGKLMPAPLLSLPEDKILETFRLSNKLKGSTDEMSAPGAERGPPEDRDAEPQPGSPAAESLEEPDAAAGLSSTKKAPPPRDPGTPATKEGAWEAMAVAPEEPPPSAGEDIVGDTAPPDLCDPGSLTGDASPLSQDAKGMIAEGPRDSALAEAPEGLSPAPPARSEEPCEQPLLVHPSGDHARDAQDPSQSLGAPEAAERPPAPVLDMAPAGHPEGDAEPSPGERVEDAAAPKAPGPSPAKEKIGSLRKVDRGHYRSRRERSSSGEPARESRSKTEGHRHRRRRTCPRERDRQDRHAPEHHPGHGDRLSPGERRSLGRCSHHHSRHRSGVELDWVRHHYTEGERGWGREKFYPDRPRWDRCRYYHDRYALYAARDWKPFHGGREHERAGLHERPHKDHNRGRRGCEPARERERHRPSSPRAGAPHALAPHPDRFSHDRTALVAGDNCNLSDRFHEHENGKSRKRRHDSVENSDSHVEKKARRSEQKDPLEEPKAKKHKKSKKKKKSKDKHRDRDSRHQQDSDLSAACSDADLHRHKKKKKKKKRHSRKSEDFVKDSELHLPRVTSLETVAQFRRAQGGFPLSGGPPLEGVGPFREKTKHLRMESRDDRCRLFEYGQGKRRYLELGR
How it was run: (§1)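 Triplicate samples of HEK293T lysate, 495 µg each, received fragment at 200 µM or vehicle for 3 h, followed by Biotin-Ahx-Ub-VS (0.5 µM final) for 1 h. After NeutrAvidin enrichment of labelled DUBs and LysC/trypsin digestion, peptides were run by diaPASEF LC-MS/MS. The values are average log2 fragment/vehicle ratios from global-median-normalised Spectronaut label-free quantities, tested by unpaired t-test on proteins having ≥2 unique peptides.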

USP46 = USP46 (UniProt P62068)
How it was run: as §1

USP47 = molecular target: T2, USP47 (UniProt Q96K76)
T2 sequence (whole entry): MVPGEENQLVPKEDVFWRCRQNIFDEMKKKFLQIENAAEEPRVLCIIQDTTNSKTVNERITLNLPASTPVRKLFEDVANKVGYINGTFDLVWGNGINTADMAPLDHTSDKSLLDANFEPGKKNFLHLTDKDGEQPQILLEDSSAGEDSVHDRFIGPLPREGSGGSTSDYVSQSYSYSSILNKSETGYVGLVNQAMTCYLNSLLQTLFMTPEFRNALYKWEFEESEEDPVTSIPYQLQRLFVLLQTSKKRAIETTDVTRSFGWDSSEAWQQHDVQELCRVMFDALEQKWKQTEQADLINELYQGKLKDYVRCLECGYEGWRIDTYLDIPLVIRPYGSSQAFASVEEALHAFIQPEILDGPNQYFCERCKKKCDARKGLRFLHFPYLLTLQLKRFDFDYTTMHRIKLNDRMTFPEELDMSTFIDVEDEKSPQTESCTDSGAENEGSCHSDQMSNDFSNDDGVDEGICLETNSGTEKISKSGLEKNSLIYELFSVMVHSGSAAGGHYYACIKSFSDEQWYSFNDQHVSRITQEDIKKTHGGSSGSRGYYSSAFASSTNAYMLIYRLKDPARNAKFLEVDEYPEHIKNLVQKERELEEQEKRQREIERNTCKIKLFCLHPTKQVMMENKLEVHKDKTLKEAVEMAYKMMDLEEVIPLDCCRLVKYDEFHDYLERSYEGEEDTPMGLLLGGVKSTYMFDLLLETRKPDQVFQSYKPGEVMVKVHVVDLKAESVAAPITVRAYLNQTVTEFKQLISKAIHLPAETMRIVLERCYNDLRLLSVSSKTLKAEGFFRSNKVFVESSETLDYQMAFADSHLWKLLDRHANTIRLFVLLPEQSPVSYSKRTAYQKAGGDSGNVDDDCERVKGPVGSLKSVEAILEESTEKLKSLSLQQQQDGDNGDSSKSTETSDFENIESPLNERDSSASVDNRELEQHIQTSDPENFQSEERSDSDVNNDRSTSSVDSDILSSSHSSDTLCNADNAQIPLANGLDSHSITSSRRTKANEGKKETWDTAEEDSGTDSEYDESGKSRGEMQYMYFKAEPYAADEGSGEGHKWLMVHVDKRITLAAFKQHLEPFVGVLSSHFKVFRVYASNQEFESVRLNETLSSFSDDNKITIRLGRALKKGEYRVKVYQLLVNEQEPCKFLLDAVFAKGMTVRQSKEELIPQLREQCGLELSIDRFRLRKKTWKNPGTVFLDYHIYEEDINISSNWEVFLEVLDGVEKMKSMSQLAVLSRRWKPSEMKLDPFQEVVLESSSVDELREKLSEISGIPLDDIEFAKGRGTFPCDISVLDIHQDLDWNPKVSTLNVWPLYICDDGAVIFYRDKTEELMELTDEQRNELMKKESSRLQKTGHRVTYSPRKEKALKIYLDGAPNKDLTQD
How it was run: as §1

USP48 = molecular target: T3, USP48 (UniProt Q86UV5)
T3 sequence (whole entry): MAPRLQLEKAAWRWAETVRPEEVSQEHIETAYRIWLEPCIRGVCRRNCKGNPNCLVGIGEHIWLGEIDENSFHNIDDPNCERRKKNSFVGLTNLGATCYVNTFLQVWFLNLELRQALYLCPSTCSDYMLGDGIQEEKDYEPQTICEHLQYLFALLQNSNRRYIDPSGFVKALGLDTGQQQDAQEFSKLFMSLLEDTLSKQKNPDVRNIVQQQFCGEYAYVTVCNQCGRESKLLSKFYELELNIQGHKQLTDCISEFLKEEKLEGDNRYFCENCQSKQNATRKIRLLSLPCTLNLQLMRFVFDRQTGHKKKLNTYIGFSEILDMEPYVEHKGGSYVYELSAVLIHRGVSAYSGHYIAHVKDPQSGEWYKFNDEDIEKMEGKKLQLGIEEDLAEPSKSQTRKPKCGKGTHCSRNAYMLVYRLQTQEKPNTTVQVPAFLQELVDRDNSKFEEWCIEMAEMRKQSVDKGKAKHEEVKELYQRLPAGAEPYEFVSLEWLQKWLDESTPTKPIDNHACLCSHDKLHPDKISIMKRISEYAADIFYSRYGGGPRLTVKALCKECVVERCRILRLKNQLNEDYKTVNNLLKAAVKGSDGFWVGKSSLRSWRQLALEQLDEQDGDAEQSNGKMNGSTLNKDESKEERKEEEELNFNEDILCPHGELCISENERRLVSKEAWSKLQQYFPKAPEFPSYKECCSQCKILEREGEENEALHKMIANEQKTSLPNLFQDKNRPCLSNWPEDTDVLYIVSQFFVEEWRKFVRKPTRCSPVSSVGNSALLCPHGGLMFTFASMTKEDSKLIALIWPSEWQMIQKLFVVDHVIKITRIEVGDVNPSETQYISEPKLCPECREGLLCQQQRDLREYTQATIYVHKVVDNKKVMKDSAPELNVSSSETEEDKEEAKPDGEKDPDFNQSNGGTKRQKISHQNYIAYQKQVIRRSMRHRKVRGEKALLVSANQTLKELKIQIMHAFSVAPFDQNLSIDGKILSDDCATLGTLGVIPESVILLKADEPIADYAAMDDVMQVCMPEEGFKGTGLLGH
How it was run: as §1

USP5 = molecular target: T4, USP5 (UniProt P45974)
T4 sequence (whole entry): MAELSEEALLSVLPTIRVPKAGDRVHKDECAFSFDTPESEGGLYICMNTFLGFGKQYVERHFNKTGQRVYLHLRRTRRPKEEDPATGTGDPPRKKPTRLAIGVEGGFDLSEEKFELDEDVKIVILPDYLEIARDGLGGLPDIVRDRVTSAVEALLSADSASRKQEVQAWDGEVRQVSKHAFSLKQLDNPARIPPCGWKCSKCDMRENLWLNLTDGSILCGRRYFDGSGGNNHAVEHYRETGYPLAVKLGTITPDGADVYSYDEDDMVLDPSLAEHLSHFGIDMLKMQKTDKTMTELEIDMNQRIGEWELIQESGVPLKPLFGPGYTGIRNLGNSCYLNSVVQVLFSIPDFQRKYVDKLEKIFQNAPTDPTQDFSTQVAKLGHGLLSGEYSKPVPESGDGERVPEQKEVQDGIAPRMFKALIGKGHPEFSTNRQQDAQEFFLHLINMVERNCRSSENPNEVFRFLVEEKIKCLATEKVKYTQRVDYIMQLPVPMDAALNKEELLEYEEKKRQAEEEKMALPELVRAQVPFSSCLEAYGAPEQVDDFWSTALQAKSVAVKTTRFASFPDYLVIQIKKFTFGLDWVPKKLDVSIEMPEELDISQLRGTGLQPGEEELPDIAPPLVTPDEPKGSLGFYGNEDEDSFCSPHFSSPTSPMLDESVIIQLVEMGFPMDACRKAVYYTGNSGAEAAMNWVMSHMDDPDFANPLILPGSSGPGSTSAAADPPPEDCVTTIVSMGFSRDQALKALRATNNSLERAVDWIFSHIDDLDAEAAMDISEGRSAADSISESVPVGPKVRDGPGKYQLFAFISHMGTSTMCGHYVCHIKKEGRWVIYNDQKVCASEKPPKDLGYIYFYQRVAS
How it was run: as §1

USP54 = USP54 (UniProt Q70EL1)
How it was run: as §1

USP7 = USP7 (UniProt Q93009)
How it was run: as §1

USP8 = molecular target: T5, USP8 (UniProt P40818)
T5 sequence (whole entry): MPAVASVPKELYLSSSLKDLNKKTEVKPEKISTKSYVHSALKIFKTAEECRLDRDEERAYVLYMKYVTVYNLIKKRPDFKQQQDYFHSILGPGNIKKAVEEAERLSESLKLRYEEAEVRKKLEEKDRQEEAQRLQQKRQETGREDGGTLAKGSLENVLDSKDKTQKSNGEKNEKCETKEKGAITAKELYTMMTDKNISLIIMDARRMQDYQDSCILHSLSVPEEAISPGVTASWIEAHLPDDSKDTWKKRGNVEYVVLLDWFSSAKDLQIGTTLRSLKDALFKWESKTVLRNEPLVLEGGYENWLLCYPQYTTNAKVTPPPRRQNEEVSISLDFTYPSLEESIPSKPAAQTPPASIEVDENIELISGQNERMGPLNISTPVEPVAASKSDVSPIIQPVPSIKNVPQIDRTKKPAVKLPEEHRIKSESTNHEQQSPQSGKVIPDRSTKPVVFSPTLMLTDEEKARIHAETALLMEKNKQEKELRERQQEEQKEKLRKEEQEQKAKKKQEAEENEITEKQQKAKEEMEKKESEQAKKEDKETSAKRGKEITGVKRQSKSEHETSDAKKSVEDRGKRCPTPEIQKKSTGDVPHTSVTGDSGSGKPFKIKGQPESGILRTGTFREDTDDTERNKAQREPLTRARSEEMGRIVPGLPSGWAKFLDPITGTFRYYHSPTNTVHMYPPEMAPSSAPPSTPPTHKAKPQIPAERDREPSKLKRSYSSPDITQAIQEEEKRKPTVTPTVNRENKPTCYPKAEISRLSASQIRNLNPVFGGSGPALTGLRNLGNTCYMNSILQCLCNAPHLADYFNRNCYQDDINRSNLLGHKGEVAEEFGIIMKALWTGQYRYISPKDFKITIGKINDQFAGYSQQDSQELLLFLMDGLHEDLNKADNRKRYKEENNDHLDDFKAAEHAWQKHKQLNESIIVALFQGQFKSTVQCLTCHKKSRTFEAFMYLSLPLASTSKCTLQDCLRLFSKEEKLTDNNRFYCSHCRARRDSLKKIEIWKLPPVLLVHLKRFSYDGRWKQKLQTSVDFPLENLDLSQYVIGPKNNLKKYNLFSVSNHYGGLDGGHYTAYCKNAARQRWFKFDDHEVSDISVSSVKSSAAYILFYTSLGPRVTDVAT
How it was run: as §1

USP9X = USP9X (UniProt Q93008)
How it was run: as §1

UniProt O00487 = molecular target: UniProt O00487
How it was run: as §1

Measured: log2 ratio of Biotin-Ahx-Ub-VS probe labelling

USP46, sequence (P62068 whole entry): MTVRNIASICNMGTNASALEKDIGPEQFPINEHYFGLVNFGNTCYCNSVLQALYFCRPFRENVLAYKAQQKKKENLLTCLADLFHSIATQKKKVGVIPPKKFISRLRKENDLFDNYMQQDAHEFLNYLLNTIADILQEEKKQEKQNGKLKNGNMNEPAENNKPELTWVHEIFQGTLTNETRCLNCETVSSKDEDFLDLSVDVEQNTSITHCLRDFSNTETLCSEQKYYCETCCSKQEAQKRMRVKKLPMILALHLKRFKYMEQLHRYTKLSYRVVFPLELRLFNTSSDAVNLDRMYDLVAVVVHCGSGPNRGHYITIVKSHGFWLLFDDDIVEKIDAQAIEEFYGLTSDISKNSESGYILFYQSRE
USP9X, sequence (Q93008 whole entry): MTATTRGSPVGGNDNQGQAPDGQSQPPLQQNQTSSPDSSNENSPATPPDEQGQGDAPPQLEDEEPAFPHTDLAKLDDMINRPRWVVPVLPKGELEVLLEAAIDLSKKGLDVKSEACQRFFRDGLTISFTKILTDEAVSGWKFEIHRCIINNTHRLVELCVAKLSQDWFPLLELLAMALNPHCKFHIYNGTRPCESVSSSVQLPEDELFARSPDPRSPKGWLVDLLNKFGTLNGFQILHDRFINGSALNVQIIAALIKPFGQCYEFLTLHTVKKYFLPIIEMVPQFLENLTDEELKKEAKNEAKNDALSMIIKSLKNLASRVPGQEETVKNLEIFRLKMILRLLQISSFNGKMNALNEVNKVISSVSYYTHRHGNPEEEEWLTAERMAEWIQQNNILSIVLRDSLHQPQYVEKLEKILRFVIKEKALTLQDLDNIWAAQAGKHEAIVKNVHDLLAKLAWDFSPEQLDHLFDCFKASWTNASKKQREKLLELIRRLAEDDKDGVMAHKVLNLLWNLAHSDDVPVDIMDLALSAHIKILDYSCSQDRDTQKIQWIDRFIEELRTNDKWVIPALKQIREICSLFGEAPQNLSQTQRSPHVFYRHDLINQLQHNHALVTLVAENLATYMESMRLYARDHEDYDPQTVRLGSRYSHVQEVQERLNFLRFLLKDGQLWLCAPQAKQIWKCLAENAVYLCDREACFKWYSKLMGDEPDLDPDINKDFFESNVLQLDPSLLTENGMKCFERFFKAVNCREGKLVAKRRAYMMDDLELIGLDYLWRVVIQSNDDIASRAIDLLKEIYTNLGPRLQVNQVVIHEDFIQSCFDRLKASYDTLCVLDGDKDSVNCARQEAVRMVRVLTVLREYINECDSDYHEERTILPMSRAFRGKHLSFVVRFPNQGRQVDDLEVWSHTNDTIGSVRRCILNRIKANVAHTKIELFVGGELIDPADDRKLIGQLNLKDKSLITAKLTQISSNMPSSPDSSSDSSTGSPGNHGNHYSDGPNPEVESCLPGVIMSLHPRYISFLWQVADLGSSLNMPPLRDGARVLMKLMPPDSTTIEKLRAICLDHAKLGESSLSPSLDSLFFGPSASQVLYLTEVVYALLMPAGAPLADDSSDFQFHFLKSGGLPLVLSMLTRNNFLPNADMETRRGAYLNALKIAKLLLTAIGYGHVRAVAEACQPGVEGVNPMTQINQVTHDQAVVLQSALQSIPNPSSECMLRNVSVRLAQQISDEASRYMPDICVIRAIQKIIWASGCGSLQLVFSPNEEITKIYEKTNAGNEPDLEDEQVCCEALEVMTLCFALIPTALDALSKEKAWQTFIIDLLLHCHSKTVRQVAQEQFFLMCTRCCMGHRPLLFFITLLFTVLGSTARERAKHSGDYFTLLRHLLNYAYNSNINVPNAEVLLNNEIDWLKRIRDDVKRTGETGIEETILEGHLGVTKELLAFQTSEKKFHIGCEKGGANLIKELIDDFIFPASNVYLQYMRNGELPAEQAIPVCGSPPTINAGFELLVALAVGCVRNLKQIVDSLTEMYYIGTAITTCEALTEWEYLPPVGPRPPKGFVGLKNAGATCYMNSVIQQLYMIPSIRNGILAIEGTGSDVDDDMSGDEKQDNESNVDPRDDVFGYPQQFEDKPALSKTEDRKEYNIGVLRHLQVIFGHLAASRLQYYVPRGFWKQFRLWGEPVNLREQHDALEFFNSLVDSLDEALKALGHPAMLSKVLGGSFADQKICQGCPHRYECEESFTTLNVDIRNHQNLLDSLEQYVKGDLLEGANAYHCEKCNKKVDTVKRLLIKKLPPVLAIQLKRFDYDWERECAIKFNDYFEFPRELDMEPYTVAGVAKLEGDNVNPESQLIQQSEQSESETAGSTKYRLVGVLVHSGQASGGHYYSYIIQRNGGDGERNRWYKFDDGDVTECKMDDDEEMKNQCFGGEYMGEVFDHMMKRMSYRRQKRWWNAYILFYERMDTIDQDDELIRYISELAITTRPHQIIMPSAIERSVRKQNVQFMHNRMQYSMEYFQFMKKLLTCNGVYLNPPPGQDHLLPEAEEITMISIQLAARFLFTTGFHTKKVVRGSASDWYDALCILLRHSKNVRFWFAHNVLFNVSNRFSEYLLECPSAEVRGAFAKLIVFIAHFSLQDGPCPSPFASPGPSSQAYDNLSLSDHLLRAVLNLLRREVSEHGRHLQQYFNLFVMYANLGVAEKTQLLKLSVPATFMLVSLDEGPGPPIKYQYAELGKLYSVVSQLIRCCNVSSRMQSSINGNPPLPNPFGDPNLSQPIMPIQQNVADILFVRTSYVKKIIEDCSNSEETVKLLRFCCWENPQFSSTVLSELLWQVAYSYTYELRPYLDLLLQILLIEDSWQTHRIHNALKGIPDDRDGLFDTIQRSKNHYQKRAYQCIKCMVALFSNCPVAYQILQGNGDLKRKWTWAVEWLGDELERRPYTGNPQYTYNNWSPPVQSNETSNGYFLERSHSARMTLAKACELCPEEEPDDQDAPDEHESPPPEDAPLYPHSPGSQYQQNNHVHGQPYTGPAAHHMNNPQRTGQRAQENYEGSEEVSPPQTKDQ
USP54, sequence (Q70EL1 whole entry): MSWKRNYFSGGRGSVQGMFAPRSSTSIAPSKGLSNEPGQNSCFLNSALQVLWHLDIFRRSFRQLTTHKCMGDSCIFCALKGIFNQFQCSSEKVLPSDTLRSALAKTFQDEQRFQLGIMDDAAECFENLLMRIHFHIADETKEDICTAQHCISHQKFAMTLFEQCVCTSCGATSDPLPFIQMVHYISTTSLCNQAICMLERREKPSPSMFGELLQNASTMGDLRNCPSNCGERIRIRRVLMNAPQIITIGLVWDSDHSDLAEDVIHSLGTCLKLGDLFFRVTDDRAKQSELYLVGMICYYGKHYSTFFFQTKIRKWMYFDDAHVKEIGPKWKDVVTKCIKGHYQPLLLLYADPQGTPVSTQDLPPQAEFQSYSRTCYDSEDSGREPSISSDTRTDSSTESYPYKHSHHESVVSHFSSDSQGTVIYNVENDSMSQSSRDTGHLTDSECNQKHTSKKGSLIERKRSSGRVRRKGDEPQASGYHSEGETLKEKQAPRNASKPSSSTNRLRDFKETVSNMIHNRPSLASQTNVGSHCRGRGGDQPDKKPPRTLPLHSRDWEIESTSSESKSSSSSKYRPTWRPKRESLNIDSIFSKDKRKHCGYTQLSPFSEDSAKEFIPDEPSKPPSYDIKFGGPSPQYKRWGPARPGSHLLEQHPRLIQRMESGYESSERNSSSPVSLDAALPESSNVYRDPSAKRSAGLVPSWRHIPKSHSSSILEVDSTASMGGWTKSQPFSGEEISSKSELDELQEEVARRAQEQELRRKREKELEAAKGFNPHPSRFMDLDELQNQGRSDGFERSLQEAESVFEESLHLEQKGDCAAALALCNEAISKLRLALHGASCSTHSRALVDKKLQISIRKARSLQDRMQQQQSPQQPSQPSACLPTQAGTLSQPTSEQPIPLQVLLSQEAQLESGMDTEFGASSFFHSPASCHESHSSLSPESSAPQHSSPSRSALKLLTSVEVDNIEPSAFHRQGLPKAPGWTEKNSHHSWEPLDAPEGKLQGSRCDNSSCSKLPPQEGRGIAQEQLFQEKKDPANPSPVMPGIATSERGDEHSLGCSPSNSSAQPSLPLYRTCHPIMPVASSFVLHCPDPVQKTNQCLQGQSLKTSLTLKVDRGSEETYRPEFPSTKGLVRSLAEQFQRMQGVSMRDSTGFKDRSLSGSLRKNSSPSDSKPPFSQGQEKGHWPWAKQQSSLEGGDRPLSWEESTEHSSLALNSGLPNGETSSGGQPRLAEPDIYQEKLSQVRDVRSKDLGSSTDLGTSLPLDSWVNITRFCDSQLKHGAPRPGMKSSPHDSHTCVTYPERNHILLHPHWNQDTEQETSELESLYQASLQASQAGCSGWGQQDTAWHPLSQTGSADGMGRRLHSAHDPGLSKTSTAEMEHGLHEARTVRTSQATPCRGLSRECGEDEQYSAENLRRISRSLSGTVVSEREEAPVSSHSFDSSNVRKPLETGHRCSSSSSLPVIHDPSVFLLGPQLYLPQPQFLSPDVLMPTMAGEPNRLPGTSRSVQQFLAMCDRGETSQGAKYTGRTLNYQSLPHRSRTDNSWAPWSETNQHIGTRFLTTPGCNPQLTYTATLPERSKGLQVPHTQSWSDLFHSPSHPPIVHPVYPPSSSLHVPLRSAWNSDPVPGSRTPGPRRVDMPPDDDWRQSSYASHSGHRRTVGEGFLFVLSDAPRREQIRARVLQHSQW
UniProt O00487, sequence (O00487 whole entry): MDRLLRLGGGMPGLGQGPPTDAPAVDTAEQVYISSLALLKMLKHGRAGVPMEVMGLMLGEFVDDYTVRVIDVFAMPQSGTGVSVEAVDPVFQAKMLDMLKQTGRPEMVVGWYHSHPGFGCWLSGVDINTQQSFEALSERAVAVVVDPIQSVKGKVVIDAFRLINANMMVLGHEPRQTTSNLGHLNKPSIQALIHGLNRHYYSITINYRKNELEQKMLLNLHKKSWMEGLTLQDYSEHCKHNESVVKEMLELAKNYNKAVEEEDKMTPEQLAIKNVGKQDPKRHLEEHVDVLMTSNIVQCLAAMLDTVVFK

Cl.O=C(CCl)NCCN1CCc2ccccc21
inactive: USP42 -0.219 | USP46 -0.521 | USP47 0.103 | USP48 -0.343 | USP5 -0.362 | USP54 0.277 | USP7 -0.711 | USP8 -0.959 | USP9X -0.798 | UniProt O00487 -0.255
